TDP1 cell noCPT – qHTS for Inhibitors of human tyrosyl-DNA phosphodiesterase 1 (TDP1): qHTS in cells in absence of CPT | DT40 Tdp1-/- hTDP1 cells, no CPT, ATP luminescence, 48 h | Potency, µM (top dose mostly 46.2 µM), hits mostly inhibitors | 420,000 compounds, 15% hits; further: nearly all actives have a fitted effect of over 55% in size
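Cells were dispensed at 400 per well, compounds added by pin tool, plates incubated ≥48 hr at 37 °C, then CellTiter-Glo added for 30 min at room temperature before luminescence reading. Line: DT40 Tdp1-/- complemented with hTDP1; camptothecin omitted.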
BCR signal inh – blocks chronic active B-cell receptor signaling; 340,000 compounds, 0.05% hits; Potency, µM (doses to about 46.1 µM), hits mostly inhibitors; ABC-DLBCL IkBa-CBG/CBR reporter, luminescence ratio, 4 h; active means well fitted inhibition curve with a large enough effect in the signal ratio, with a control signal flat, not every such curve was filed as active; inconclusive means small, poorly fitted or top-dose-only effect, or effect the other way, or a change in a side signal; the % refers to the signal ratio
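TMD8 human ABC-DLBCL cells with doxycycline-inducible IκBα–green luciferase fusion and unfused red luciferase, in 0.5% FBS medium; compounds up to 46 uM, 4 h at 37C. Green/red luminescence ratio, filter-overlap corrected, fitted to concentration-response curves.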
SW480 rerep – induces DNA re-replication in SW480 colon adenocarcinoma cells; SW480 DNA re-replication, Hoechst DNA content imaging, 48 h; Potency, µM (titrated, usually from 46.1 µM), most hits filed as activators; 340,000 compounds, 1.8% hits; AID 624297; further: nearly all actives have a fitted effect of over 55% in size
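First, 250 cells per well were seeded. Next, compound or vehicle (23 nL) was pinned in, plates sat 48 hr at 37 C. Finally Hoechst was added for 40 min before fluorescence scanning.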
MCF10A rereplic – induces DNA re-replication in MCF 10a normal breast cells. MCF 10A DNA re-replication, Hoechst nuclear intensity, 48 h. Potency, µM (doses to about 46.1 µM), most hits filed as activators. 350,000 compounds, 2.9% hits; further: nearly all actives have a fitted effect of over 50% in size
DT40 TDP1 CPT – growth inhibition of DT40 Tdp1-/-;hTDP1 cells with camptothecin (screen for TDP1 inhibitors). chicken DT40 Tdp1-/-;hTDP1 cells + 20 nM CPT, ATP luminescence, 48 h. Potency, µM (series often up to 46.2 µM), most hits filed as inhibitors. 420,000 compounds, 12% hits. AID 686979; further: nearly all actives have a fitted effect of over 55% in size
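Chicken DT40 Tdp1-/- cells complemented with human TDP1, 400 cells/well, exposed to compounds plus 20 nM camptothecin for at least 48 h at 37 C; viability read as ATP content by CellTiter-Glo luminescence.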
IL1B secr inh – blocks inflammasome-driven IL-1 beta release | 360,000 compounds, 4.7% hits | activity change, % at 57.5 µM | AID 743279 | THP-1 LPS/ATP IL-1B secretion, AlphaLISA, 16 h; active compounds read low; in the data active means activity change below about -50%; inconclusive means mostly about -30% to -49%
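Secreted IL-1B measured by AlphaLISA bead assay after 16 h compound exposure of THP-1 cells; compounds (final up to 57.5 uM) added 1 h before LPS (250 ng/mL) and ATP (1.25 mM) stimulation; lower signal means less secretion.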
Hits are given with their value; - = inactive; ? = inconclusive; . = no result shown; ! = not confirmed by another sample; [ ] = another dose, or the depositor's remark. The list is not random: actives were taken first. Their share in the collection is about 19%. Unless noted, the call rests on the fitted dose curve; in most records, active means well fitted curve in the direction sought with a large enough effect; inconclusive means small, poorly fitted or top-dose-only effect, or another doubt; inactive means no such curve, though single readings can be large; an effect the other way counts as inactive or inconclusive.

SMILES	TDP1 cell noCPT	BCR signal inh	SW480 rerep	MCF10A rereplic	DT40 TDP1 CPT	IL1B secr inh
Cc1ccc(-n2c(COCC(=O)O)nc3cccnc32)cc1	-	.	.	.	-	.
Cc1cccc(CC(=O)NCCc2sc3nc(-c4ccc(F)cc4)nn3c2C)c1	?	-	.	.	?	.
CCCOc1ccc(CSc2nc3ccccc3[nH]2)cc1	8.2µM	-	-	-	8.2µM	-56
Oc1ccc(CN2CCN(c3ccccc3)CC2)c2cccnc12	3.3µM	-	?	?	5.2µM	-
O=C1C2C3C=CC(CC3)C2C(=O)N1c1ccccc1[N+](=O)[O-] (configuration not stated)	-	?	?	-	-	-
Nc1nc(-c2ccc3ccccc3c2)c(C2(O)C(=O)Nc3c(Br)cc(F)cc32)s1 (configuration not stated)	-	-	-	-	-	-
O=S(=O)(NC1CCSc2ccccc21)c1ccc(Cl)nc1 (configuration not stated)	?	-	-	-	?	-
CCC(=O)N1CCc2cc(Br)cc(S(=O)(=O)CCC(=O)NCCc3ccccc3)c21	?	?	-	-	-	-
CCn1[nH]c(=O)c(=Nc2c(C)n(C)n(-c3ccccc3)c2=O)cc1-c1ccc(Cl)cc1	?	-	-	-	-	-51.6
CC(C)C[C@H]1CN([C@@H](CC(C)C)CN2CCC[C@@H]2CN2C(=S)NC[C@@H]2Cc2ccc(O)cc2)C(=S)N1CC1CCCCC1	16µM	.	.	.	?	?
CCOc1cccc(CN(CC)CC2CCCN(CCc3cccc(OC)c3)C2)c1O (configuration not stated)	16µM	?	-	-	?	-
CN(c1cccc(NC(=O)CCSc2ccccc2)c1)S(C)(=O)=O	-	-	-	-	-	-
CC(O)c1cccc(N=Cc2ccc3ccccc3c2O)c1 (configuration not stated)	-	-	-	-	-	-
O=C(NCc1ccc(Cl)c(Cl)c1)c1cc(C2CCCCN2C(=O)C2CCCCC2)on1 (configuration not stated)	18µM	.	.	.	16µM	-
CCCCCn1c(CCCNC(=O)c2ccccc2)nc2ccccc21	21µM	.	.	.	23µM	.
COc1cc(CNn2nnnc2N)cc(Br)c1OCc1c(Cl)cccc1Cl	21µM	-	-	-	18µM	-
Cc1cc(Br)ccc1NC(=O)C1C2CCC(O2)C1C(=O)O (configuration not stated)	-	-	-	-	-	-
O=C(NCCOc1ccccc1)c1ccc2c(c1)S(=O)(=O)c1cc(Cl)ccc1C2=O	?	-	-	?	?	-
Cc1ccccc1CNC(=O)CN1C(=O)CCCc2ccccc21	-	.	.	.	-	.
CCCCN(C)C(=O)c1ccc2c(c1)N(Cc1cccc(Cl)c1)C(=O)c1ccccc1S2=O (configuration not stated)	14.6µM	-	.	.	8.2µM	.
Cc1ccnc(NS(=O)(=O)c2cc(C(F)(F)F)ccc2Cl)c1	.	-	.	.	.	.
O=C(Nc1ccc(F)c(Cl)c1)c1cc(C2CCCCN2C(=O)c2cccs2)on1 (configuration not stated)	7.3µM	.	.	.	16µM	-
COc1ccc(C(=O)NCC(=O)N=Nc2c(O)n(Cc3ccccc3)c3ccccc23)cc1OC	16µM	?	-	-	?	-
Cc1cc([N+](=O)[O-])ccc1NC(=O)Nc1ccc(F)cc1F	4.61µM	-	-	?	5.17µM	-82.0
COCOCCn1cc(CN2CCS(=O)(=O)N(Cc3ccc(-c4ccncc4)cc3)C(CC(C)C)C2=O)nn1 (configuration not stated)	?	.	.	.	23µM	-
SMILES	TDP1 cell noCPT	BCR signal inh	SW480 rerep	MCF10A rereplic	DT40 TDP1 CPT	IL1B secr inh
O=C(Nc1ccccc1)c1ccc(F)c(S(=O)(=O)N2CCOCC2)c1	-	-	-	-	-	-
CC1(C)CC(NS(=O)(=O)c2ccc(S(N)(=O)=O)cc2)CC(C)(C)N1	.	-	.	.	.	.
O=C(O)C(=O)/C(=C\c1cccc2ccccc12)c1ccc2ccccc2n1	18.4µM	?	?	15.8µM	?	-
CCOC(=O)c1cnc2cc(F)c(F)cc2c1N1CCOCC1	?	-	-	-	?	-
COc1ccc(/C(O)=C2/C(=O)C(=O)N(c3ccccn3)C2c2ccc(F)cc2)cc1 (configuration not stated)	-	-	-	-	-	-
CC(=O)NCCOc1nc(N2CCCCC2)nc(N2CCCCC2)n1	14.6µM	?	-	-	-	-
CC(Oc1ccc2ccccc2c1)C(=O)NNC(=O)Nc1ccccc1F (configuration not stated)	-	-	-	-	-	-50
O=C(NCc1cccnc1)c1cc(Sc2ccc(F)cc2F)nc2ccccc12	20.6µM	-	-	?	23.1µM	?
O=C(N/N=C/c1ccc(Br)cc1)c1ccc(Br)o1	?	?	-	-	-	-
Cc1onc(-c2c(F)cccc2Cl)c1-c1nnc(-c2ccc(C(F)(F)F)cc2)o1	?	-	?	?	?	.
CCCCCCCCN1C(=O)[C@H](CC(=O)NCc2ccccc2)C[C@@]2(C(=O)OCC)CCCC=C12	?	.	.	.	?	-72
Cc1ccc2nc(-c3ccc4c(c3)NC(=O)CO4)cn2c1	?	?	-	-	-	-
COc1cc(/C=C/C(=O)OCC(=O)N2c3ccccc3NC(=O)C2(C)C)cc(OC)c1OC	10µM	?	-	-	18µM	-65
CCC1CCCCN1C(=O)CSc1nc2c([nH]c3ccccc32)c(=O)n1-c1cccc(OC)c1 (configuration not stated)	25.9µM	.	.	.	?	.
CCN1CCN(C(=O)N(CC(=O)Nc2ccc(C(N)=O)cc2)S(=O)(=O)c2ccc(C)cc2)CC1	-	-	-	-	-	-
COC(=O)c1c(C)oc(C)c1S(=O)(=O)NC(c1ccccc1)c1ccccc1	?	-	-	?	-	-
O=C(c1ccc(N2CCN(C(=O)c3cccc(F)c3)CC2)cc1)c1cccc(F)c1	?	-	-	?	16.4µM	?
Cc1cc(C)c2nc(Nc3nc(CSc4nc5ccccc5[nH]4)cc(=O)[nH]3)nc(C)c2c1	?	.	-	-	-	-
O=C(NCc1ccc(F)cc1)c1[nH]c(C(F)(F)F)nc1-c1ccccc1	?	.	.	.	-	-
COC(=O)c1cccc(CC2(C)C(=O)Nc3cc(-c4ccccc4Cl)ccc32)c1 (configuration not stated)	?	.	.	.	16µM	-
CCCCN(CC)CCNC(=O)c1cc2c(=O)[nH]c3ccccc3c2n1C	16µM!	-	?	-	15µM!	-
CCCCSC(=S)NC1CCS(=O)(=O)C1 (configuration not stated)	12µM	?	?	23µM	9.2µM	-98
Cc1cc(C(=O)CN2C(=O)C(=O)N(C3CCCC3)C2=O)c(C)n1CCc1ccc(F)cc1	?	?	-	-	18µM	-
FC(F)(F)COc1cc(-c2nnc(SCc3ccccc3)n2Cc2ccco2)cc(OCC(F)(F)F)n1	29.1µM	-	-	-	?	-
Cc1cc(NC(=O)c2cc(Cl)ccc2Cl)ccc1-c1cc2ccccc2oc1=O	?	.	.	.	-	.
Cc1c(O)ccoc1=O	-	-	-	-	-	-
CCN(CC)c1ncnc2c1[nH]c1ccccc12	23µM	-	-	?	18µM	-

Screening results from PubChem.
